Laboratory results from article PMC7862700, “An all-to-all approach to the identification of sequence-specific readers for epigenetic DNA modifications on cytosine”.

What was measured:
Assay in all cases: DAPPL (digital affinity profiling via proximity ligation, sequencing); 10 mM Tris-HCl pH 7.5, 50 mM NaCl, 1 mM DTT, 4% glycerol, room temperature, 30 min; GST-TFs on glutathione beads, 16-mer random dsDNA library, 0.1% formaldehyde crosslink after washing; high values mean tight binding
FEV = target: T1, FEV (Homo sapiens, UniProt Q99581 1-238); conditions: protein: recombinant; tags: N-terminal GST; dsDNA, one strand shown
T1 sequence: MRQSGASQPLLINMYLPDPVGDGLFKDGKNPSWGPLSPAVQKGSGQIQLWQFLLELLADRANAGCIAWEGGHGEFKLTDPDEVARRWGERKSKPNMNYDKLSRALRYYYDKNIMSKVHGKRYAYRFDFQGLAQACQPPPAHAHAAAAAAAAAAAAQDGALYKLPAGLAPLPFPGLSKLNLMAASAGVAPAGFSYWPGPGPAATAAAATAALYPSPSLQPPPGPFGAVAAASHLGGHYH
Summary of the method: (§1)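 After expression in yeast as GST fusions, human transcription factors were bound to glutathione beads, DNA-barcoded and mixed with a tag-only sample. The pools were incubated with 200 nmole of a 16-mer random double-stranded DNA library in Tris/NaCl/DTT/glycerol buffer (30 min, room temperature), washed and crosslinked with 0.1% formaldehyde. Proximity ligation with BsaI/T4 ligase ran for 1 h at 37 °C, before PCR amplification and sequencing on an Illumina NextSeq500. Binding signal is a hexamer's read frequency for a factor divided by its frequency for the tag-only sample.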

ETV5 = ETV5 (Homo sapiens, UniProt P41161 1-510); conditions: protein: recombinant; tags: N-terminal GST; dsDNA, one strand shown
Summary of the method: as §1

HSF1 = HSF1 (Homo sapiens, UniProt Q00613 1-529); conditions: protein: recombinant; tags: N-terminal GST; chain copies: 3; dsDNA, one strand shown
Summary of the method: as §1

SPIC = target: T2, SPIC (Homo sapiens, UniProt Q8N5J4 1-248); conditions: protein: recombinant; tags: N-terminal GST; dsDNA, one strand shown
T2 sequence: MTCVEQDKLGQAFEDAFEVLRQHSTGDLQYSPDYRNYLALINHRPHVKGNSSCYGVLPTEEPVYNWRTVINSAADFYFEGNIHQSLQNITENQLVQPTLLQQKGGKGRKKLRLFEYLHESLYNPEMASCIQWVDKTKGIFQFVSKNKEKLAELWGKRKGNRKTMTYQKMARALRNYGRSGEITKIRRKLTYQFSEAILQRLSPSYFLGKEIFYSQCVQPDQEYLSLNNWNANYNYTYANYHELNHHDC
Summary of the method: as §1

ELF4 = ELF4 (Homo sapiens, UniProt Q99607 1-663); conditions: protein: recombinant; tags: N-terminal GST; dsDNA, one strand shown
Summary of the method: as §1

ELK4 = target: T3, ELK4 (Homo sapiens, UniProt P28324-2 1-405); conditions: protein: recombinant; tags: N-terminal GST; dsDNA, one strand shown
T3 sequence: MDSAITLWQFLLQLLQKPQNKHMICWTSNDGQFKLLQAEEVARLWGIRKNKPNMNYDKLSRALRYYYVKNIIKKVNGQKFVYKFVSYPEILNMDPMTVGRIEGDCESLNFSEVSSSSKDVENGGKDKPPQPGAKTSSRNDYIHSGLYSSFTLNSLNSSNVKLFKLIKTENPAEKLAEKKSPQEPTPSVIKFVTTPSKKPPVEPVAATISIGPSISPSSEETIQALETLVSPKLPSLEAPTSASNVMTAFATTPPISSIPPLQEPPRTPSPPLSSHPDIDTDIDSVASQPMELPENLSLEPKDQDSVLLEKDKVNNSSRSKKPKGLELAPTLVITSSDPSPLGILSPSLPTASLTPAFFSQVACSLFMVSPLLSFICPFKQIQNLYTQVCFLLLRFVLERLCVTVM
Summary of the method: as §1

ETV2 = target: T4, ETV2 (Homo sapiens, UniProt O00321 1-342); conditions: protein: recombinant; tags: N-terminal GST; dsDNA, one strand shown
T4 sequence: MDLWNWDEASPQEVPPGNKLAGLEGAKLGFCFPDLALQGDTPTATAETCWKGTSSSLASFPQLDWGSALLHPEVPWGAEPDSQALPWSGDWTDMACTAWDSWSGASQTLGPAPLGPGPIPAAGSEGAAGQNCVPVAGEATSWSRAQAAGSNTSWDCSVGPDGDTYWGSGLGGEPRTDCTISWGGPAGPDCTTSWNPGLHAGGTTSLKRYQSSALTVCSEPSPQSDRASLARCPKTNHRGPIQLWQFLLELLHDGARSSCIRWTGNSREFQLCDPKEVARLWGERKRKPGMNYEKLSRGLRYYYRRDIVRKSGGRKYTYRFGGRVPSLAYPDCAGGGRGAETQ
Summary of the method: as §1

ELF3 = target: T5, ELF3 (Homo sapiens, UniProt P78545 1-371); conditions: protein: recombinant; tags: N-terminal GST; dsDNA, one strand shown
T5 sequence: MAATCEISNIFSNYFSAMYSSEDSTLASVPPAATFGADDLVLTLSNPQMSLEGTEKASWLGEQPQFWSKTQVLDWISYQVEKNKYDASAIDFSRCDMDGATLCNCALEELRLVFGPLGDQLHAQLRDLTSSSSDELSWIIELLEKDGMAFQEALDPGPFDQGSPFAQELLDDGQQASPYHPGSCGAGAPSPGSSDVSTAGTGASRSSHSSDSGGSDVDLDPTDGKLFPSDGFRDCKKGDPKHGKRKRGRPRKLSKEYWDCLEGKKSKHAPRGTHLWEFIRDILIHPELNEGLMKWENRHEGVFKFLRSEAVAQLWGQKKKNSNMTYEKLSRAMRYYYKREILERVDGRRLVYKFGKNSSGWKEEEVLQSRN
Summary of the method: as §1

CRX = CRX (Homo sapiens, UniProt O43186 1-299); conditions: protein: recombinant; tags: N-terminal GST; dsDNA, one strand shown
Summary of the method: as §1

ETV1 = ETV1 (Homo sapiens, UniProt P50549 1-477); conditions: protein: recombinant; tags: N-terminal GST; dsDNA, one strand shown
Summary of the method: as §1

ELF4, sequence (Q99607 whole entry): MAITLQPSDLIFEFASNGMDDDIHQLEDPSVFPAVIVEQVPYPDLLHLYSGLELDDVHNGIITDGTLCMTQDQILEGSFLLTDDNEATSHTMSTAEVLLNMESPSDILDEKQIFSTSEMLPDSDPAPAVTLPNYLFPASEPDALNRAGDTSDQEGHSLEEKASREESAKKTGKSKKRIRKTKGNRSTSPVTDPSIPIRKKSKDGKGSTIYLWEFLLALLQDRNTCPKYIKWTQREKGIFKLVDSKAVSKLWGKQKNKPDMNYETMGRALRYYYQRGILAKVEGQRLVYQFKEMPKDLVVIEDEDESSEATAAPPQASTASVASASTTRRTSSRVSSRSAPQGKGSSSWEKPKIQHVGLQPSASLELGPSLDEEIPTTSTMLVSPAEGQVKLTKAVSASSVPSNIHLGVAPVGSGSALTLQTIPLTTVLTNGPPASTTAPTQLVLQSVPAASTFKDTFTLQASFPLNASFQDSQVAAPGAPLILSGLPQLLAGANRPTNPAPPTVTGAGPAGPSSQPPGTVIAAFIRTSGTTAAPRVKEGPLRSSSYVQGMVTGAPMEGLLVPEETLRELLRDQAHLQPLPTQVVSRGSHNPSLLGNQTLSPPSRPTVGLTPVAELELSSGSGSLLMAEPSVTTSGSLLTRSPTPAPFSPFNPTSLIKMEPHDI
HSF1, sequence (Q00613 whole entry): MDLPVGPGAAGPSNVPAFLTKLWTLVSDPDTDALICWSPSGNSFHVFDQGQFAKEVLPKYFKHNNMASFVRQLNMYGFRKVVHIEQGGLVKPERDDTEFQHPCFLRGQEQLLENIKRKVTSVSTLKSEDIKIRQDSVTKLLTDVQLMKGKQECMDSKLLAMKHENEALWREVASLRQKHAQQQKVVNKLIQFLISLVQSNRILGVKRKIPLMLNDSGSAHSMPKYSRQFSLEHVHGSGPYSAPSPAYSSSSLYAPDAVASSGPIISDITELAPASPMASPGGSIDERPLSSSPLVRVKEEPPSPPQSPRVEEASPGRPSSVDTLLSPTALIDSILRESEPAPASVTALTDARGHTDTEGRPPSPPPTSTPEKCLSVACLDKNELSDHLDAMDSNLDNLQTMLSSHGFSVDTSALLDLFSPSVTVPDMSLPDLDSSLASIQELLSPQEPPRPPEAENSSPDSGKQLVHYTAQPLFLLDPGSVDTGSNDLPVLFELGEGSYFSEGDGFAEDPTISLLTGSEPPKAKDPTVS
CRX, sequence (O43186 whole entry): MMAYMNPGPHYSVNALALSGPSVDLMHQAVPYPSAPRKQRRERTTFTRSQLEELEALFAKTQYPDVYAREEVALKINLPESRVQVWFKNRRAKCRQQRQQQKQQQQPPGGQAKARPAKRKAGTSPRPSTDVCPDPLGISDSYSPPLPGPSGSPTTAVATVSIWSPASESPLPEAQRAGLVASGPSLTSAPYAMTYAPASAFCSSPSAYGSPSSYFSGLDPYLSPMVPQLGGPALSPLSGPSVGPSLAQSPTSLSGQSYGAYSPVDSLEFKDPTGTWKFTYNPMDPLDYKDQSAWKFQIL
ETV1, sequence (P50549 whole entry): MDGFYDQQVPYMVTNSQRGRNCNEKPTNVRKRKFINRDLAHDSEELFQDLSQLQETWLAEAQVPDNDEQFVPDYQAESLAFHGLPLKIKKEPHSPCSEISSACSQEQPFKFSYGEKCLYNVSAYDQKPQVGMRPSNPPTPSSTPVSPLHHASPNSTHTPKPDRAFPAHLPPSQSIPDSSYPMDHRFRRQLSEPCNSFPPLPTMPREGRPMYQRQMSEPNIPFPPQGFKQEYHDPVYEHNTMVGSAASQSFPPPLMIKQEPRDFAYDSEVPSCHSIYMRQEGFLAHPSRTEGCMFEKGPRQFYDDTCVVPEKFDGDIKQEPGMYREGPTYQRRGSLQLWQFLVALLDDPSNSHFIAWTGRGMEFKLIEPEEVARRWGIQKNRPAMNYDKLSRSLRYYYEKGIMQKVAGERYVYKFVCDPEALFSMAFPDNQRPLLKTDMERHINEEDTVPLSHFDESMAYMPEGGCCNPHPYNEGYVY
ETV5, sequence (P41161 whole entry): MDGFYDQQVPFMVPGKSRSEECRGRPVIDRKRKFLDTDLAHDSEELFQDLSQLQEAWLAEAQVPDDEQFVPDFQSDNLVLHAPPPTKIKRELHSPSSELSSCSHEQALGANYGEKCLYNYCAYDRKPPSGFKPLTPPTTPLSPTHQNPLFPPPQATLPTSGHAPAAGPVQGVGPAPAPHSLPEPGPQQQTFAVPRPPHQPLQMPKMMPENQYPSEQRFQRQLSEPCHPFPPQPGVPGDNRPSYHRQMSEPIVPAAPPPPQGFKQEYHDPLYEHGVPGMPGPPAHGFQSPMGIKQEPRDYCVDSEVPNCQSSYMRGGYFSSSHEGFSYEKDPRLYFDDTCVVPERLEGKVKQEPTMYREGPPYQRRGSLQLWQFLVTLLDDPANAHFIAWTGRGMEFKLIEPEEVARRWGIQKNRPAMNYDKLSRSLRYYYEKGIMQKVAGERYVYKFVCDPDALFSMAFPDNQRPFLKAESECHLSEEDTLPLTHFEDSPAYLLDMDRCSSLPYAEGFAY

With CTTATG the binding signal (FEV) was 1.35 fold enrichment (6-mer frequency, TF over GST control), the binding signal (ETV5) was 1.5 fold enrichment (6-mer frequency, TF over GST control) and the binding signal (HSF1) was 1.64 fold enrichment (6-mer frequency, TF over GST control). For the same sequence, the binding signal (SPIC) was 1.33 fold enrichment (6-mer frequency, TF over GST control), the binding signal (ELF4) was 1.49 fold enrichment (6-mer frequency, TF over GST control) and the binding signal (ELK4) was 1.55 fold enrichment (6-mer frequency, TF over GST control). For the same sequence, the binding signal (ETV2) was 1.37 fold enrichment (6-mer frequency, TF over GST control), the binding signal (ELF3) was 1.45 fold enrichment (6-mer frequency, TF over GST control) and the binding signal (CRX) was 2.2 fold enrichment (6-mer frequency, TF over GST control). The binding signal (ETV1) was 1.58 fold enrichment (6-mer frequency, TF over GST control).
In the case of TAGTAC, the binding signal (FEV) is reported as 1.16 fold enrichment (6-mer frequency, TF over GST control), the binding signal (ETV5) is reported as 1.14 fold enrichment (6-mer frequency, TF over GST control) and the binding signal (HSF1) is reported as 1.25 fold enrichment (6-mer frequency, TF over GST control). The binding signal (SPIC) was 1.27 fold enrichment (6-mer frequency, TF over GST control), the binding signal (ELF4) was 1.15 fold enrichment (6-mer frequency, TF over GST control) and the binding signal (ELK4) was 1.16 fold enrichment (6-mer frequency, TF over GST control). For the same sequence, the binding signal (ETV2) was 1.06 fold enrichment (6-mer frequency, TF over GST control), the binding signal (ELF3) was 1.14 fold enrichment (6-mer frequency, TF over GST control) and the binding signal (CRX) was 1.29 fold enrichment (6-mer frequency, TF over GST control). For the same sequence, the binding signal (ETV1) was 1.14 fold enrichment (6-mer frequency, TF over GST control).
With CTGCTA the binding signal (FEV) was 1.47 fold enrichment (6-mer frequency, TF over GST control), the binding signal (ETV5) was 1.56 fold enrichment (6-mer frequency, TF over GST control) and the binding signal (HSF1) was 1.37 fold enrichment (6-mer frequency, TF over GST control). For the same sequence, the binding signal (SPIC) was 1.5 fold enrichment (6-mer frequency, TF over GST control), the binding signal (ELF4) was 1.42 fold enrichment (6-mer frequency, TF over GST control) and the binding signal (ELK4) was 1.68 fold enrichment (6-mer frequency, TF over GST control). The binding signal (ETV2) was 1.49 fold enrichment (6-mer frequency, TF over GST control), the binding signal (ELF3) was 1.67 fold enrichment (6-mer frequency, TF over GST control) and the binding signal (CRX) was 1.36 fold enrichment (6-mer frequency, TF over GST control). For the same sequence, the binding signal (ETV1) was 1.64 fold enrichment (6-mer frequency, TF over GST control).
In the case of TCTGAA, the binding signal (FEV) is reported as 1.21 fold enrichment (6-mer frequency, TF over GST control), the binding signal (ETV5) is reported as 1.09 fold enrichment (6-mer frequency, TF over GST control) and the binding signal (HSF1) is reported as 1.23 fold enrichment (6-mer frequency, TF over GST control). The binding signal (SPIC) was 1.2 fold enrichment (6-mer frequency, TF over GST control), the binding signal (ELF4) was 1.2 fold enrichment (6-mer frequency, TF over GST control) and the binding signal (ELK4) was 1.14 fold enrichment (6-mer frequency, TF over GST control). The binding signal (ETV2) was 1.17 fold enrichment (6-mer frequency, TF over GST control), the binding signal (ELF3) was 1.18 fold enrichment (6-mer frequency, TF over GST control) and the binding signal (CRX) was 1.21 fold enrichment (6-mer frequency, TF over GST control). The binding signal (ETV1) was 1.21 fold enrichment (6-mer frequency, TF over GST control).
GTGCTT was tested, and the binding signal (FEV) was 1.25 fold enrichment (6-mer frequency, TF over GST control), the binding signal (ETV5) was 1.19 fold enrichment (6-mer frequency, TF over GST control) and the binding signal (HSF1) was 1.05 fold enrichment (6-mer frequency, TF over GST control). For the same sequence, the binding signal (SPIC) was 1.46 fold enrichment (6-mer frequency, TF over GST control), the binding signal (ELF4) was 1.27 fold enrichment (6-mer frequency, TF over GST control) and the binding signal (ELK4) was 1.1 fold enrichment (6-mer frequency, TF over GST control). For the same sequence, the binding signal (ETV2) was 1.41 fold enrichment (6-mer frequency, TF over GST control), the binding signal (ELF3) was 1.14 fold enrichment (6-mer frequency, TF over GST control) and the binding signal (CRX) was 1.14 fold enrichment (6-mer frequency, TF over GST control). The binding signal (ETV1) was 1.16 fold enrichment (6-mer frequency, TF over GST control).
With GAACAA the binding signal (FEV) was 1.11 fold enrichment (6-mer frequency, TF over GST control), the binding signal (ETV5) was 1.18 fold enrichment (6-mer frequency, TF over GST control) and the binding signal (HSF1) was 1.5 fold enrichment (6-mer frequency, TF over GST control). For the same sequence, the binding signal (SPIC) was 1.23 fold enrichment (6-mer frequency, TF over GST control), the binding signal (ELF4) was 1.2 fold enrichment (6-mer frequency, TF over GST control) and the binding signal (ELK4) was 1.16 fold enrichment (6-mer frequency, TF over GST control). The binding signal (ETV2) was 1.28 fold enrichment (6-mer frequency, TF over GST control), the binding signal (ELF3) was 1.22 fold enrichment (6-mer frequency, TF over GST control) and the binding signal (CRX) was 1.06 fold enrichment (6-mer frequency, TF over GST control). For the same sequence, the binding signal (ETV1) was 1.21 fold enrichment (6-mer frequency, TF over GST control).
With TAATTT the binding signal (FEV) was 1.35 fold enrichment (6-mer frequency, TF over GST control), the binding signal (ETV5) was 1.46 fold enrichment (6-mer frequency, TF over GST control) and the binding signal (HSF1) was 1.64 fold enrichment (6-mer frequency, TF over GST control). For the same sequence, the binding signal (SPIC) was 1.41 fold enrichment (6-mer frequency, TF over GST control), the binding signal (ELF4) was 1.36 fold enrichment (6-mer frequency, TF over GST control) and the binding signal (ELK4) was 1.38 fold enrichment (6-mer frequency, TF over GST control). For the same sequence, the binding signal (ETV2) was 1.58 fold enrichment (6-mer frequency, TF over GST control), the binding signal (ELF3) was 1.49 fold enrichment (6-mer frequency, TF over GST control) and the binding signal (CRX) was 2.03 fold enrichment (6-mer frequency, TF over GST control). The binding signal (ETV1) was 1.35 fold enrichment (6-mer frequency, TF over GST control).
